The term viability denotes a read-out of living cells in per cent, often relative to untreated cells.

The text below walks through data of PubChem BioAssay.

Where “and” joins values, the source holds several entries; their conditions need not be identical. Equal values may be shown once. Calls of active or inactive are those of the source.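 Rule for the calls, unless noted: active = mean z-score across replicates of 1.96 or higher in either the MELAS or the Rieske mutant cell line; inactive = the rest.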

The nature of assay [1]: P. berghei load reduction in hepatocytes – cell-based, HepG2, luciferase luminescence, HepG2 viability, primary screen (AID 624349; in the data active = parasite load remaining mostly below about 12%, no sharp cut-off; inactive = mostly above about 10%;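 note: 100% = mean of DMSO negative control wells on the same plate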). Conditions: P. berghei liver stage in HepG2, luciferase luminescence, concentration not given here; parasite load remaining: stronger effect = lower value; viability: measured here: HepG2 viability without parasites.
A short description of assay [2]: Wnt pathway potentiators raising nuclear beta-catenin – imaging, WNT3A-conditioned medium, mouse C2C12, NPC library, primary screen (AID 1117326; in the data active = nuclear beta-catenin stimulation mostly above about 4.2%, no sharp cut-off; inactive = mostly below about 10%). Conditions: stronger effect = higher value.
Assay [3] can be described thus: stimulators of insulin release from INS-1E, primary screen, cell-based, 5 mM glucose, NPC library (AID 1117329;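 active = compound raises insulin release from rat beta cells at 5 mM glucose, no numeric limit stated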). Conditions: rat INS-1E insulin secretion, at 10 µM, stronger effect = higher value.
A short description of assay [4]: growth inhibition of GSK3B-pretreated HCT116 cells – cell-based, CellTiter-Glo, 0.2 to 20 µM (AID 1117336;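 active = compounds lowering colon cancer cell viability after pretreatment blocking the GSK3B kinase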). Conditions: HCT116 viability after GSK3B inhibitor, at 20 µM, stronger effect = higher value. (In ATP-based viability assays light output follows the ATP content of the culture.)
The nature of assay [5]: inhibition of endothelial tube formation, primary screen, imaging, VEGF stimulated, CD31 staining, tube area, NPC library (AID 1117340;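 active = compound that reduces growth-factor-driven endothelial tube area in a mixed cell culture, no cutoff stated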). Conditions: VEGF-stimulated ADSC/ECFC co-culture, at 10 µM, stronger effect = higher value.
Assay [6] can be described thus: GLP1 release stimulators, primary, NCI-H716, NPC library (AID 1117341;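 active = compound raises GLP1 secretion from the human gut endocrine cells, with no numeric limit stated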). Particulars: NCI-H716 cells, at 10 µM, stronger effect = higher value.
Assay [7] is described as follows: HCT116 colon cancer cell growth inhibition, primary screen, CellTiter-Glo luminescence, NPC library (AID 1117342;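 active = compounds that lower survival of HCT116 colon cancer cells in the luminescence readout, no numeric limit stated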). Conditions: at 20 µM (top of the series).
The nature of assay [8]: reduced SW480 viability measured with CellTiter-Glo, NPC library, primary (AID 1117343;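 active = compounds that lower viability of the colon cancer cells in the luminescence readout, with no numeric limit stated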). Particulars: CellTiter-Glo luminescence; at 20 µM (top of the series) unless noted.
Assay [9] is described as follows: NPC library primary testing for decreased DLD-1 cell viability via CellTiter-Glo (AID 1117346;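 active = compounds that lower survival of DLD-1 colon cancer cells in the luminescence readout, no cutoff given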). Particulars: DLD-1 viability, CellTiter-Glo luminescence; at 20 µM (top of the series).
Assay [10] in a line: viability loss with induced miR-34 in A549 – imaging, A549 dox-inducible miR-34, nuclei and caspase counts, primary screen (AID 1347080;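 active = compounds whose cell count with miR-34 switched on is under 0.7 times the count with it off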). Conditions: A549 miR-34 inducible, Hoechst nuclei count, 48 h.
Assay [11] is described as follows: MELAS cybrid and Rieske KO viability enhancers – cell-based, MELAS cybrids, Rieske KO mouse fibroblasts, CellTiter-Glo, primary screen (AID 1508586).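 Note: z relative to plate mean and SD of compound and empty wells.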 Conditions: low glucose.
A short description of assay [12]: galactose survival enhancers in mitochondrial complex I cybrids – cell-based, galactose medium, ATP luminescence, primary screen (AID 1645843;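 active = z-score of at least 1.8 in each of two replicates, scored against plate mean and spread of sample wells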;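 note: positive z means more ATP and so rescue of galactose-driven cybrid death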). Particulars: complex I mutant cybrid cells, 72 h, stronger effect = higher value.
A short description of assay [13]: compounds altering viability of human ES cells (AID 493140; call rule not given here;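 note: cells exposed to compounds for four days before counting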). Particulars: human embryonic stem cell survival screen; stronger effect = higher value.
For assay [14], the target named is NAD(+) hydrolase SARM1 (Homo sapiens) (UniProt Q6SZW1). Description: blocking NAD cleavage by SARM1 SAM-TIR – cell lysate, NAD-Glo luminescence (AID 1508614;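 active = compound whose remaining NAD level is above about 45 nM, limit read from the data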;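 note: higher remaining NAD means stronger inhibition of SARM1 NADase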). Conditions: SAM-TIR HEK293T lysate NADase, at 1 µM, stronger effect = higher value.
Sequence of NAD(+) hydrolase SARM1 (Homo sapiens) (Q6SZW1 whole entry, looked up, the tested form may be a part): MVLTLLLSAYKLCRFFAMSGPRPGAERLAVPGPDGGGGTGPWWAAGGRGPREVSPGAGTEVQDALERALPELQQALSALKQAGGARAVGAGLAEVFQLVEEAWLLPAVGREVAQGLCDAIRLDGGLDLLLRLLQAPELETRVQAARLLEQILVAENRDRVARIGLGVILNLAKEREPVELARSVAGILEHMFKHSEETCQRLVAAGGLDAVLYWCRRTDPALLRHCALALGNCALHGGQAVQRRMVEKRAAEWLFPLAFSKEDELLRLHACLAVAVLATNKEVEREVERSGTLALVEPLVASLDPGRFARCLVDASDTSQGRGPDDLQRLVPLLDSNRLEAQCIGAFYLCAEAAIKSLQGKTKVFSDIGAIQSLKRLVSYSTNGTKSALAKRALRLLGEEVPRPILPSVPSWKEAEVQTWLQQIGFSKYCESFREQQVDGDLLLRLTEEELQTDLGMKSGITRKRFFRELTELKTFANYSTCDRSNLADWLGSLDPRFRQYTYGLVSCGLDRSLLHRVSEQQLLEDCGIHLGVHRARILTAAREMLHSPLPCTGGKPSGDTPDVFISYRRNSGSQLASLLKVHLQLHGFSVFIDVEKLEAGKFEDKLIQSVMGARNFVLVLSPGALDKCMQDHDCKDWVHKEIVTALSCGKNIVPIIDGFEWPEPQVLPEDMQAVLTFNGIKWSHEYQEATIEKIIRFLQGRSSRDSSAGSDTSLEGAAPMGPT
The target in assay [15] is Mitogen-activated protein kinase 7 (Homo sapiens) (UniProt Q13164). Description: Gal4-ERK5 driven luciferase induction – cell-based, HTS, primary screen (AID 1508626;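 active = luciferase signal above three times the same-plate solvent-only control wells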;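 note: luciferase driven by Gal4-ERK5 fusion binding five Gal4 sites before minimal TATA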). Particulars: HeLa Gal4-ERK5 transactivation, 18 h, at 5 µM, stronger effect = higher value.
Sequence of Mitogen-activated protein kinase 7 (Homo sapiens) (Q13164 whole entry, looked up, the tested form may be a part): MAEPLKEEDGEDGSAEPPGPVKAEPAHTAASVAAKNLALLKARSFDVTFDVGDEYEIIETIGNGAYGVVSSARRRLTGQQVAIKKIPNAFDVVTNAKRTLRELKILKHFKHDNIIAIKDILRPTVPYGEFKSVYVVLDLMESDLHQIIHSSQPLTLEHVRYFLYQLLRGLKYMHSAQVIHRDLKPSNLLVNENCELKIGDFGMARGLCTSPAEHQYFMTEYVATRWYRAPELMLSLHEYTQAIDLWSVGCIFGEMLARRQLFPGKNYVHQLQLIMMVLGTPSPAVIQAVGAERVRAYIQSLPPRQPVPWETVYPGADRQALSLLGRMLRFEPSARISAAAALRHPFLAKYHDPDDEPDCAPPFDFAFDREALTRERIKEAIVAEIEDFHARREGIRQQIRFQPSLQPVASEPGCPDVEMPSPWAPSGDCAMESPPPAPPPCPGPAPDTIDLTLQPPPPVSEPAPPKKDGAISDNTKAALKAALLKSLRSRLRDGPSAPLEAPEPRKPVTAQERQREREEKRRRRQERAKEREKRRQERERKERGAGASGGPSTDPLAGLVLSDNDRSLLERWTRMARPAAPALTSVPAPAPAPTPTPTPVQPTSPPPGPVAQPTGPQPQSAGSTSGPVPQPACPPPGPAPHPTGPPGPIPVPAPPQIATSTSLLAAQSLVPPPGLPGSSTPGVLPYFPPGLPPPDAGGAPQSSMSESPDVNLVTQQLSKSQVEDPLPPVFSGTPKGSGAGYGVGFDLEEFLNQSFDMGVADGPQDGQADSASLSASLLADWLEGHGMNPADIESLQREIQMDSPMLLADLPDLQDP
The mark [16] stands for this setting: stronger effect = lower value, cell number ratio, induced over uninduced.
[17] abbreviates: measured here: relative caspase fold change +Dox/-Dox.
Setting [18] is: measured here: total cells with miR-34 induction, stronger effect = lower value.
Setting [19] is: measured here: total cells without miR-34 induction.
Setting [20] is: MELAS cybrid survival, CellTiter-Glo 48 h, stronger effect = higher value.
Setting [21] is: Rieske KO mouse fibroblast survival, CellTiter-Glo 72 h.

As to `CN(Cc1ccc(C(C)(C)C)cc1)Cc1cccc2ccccc12`, the parasite load remaining in assay [1] was 43.3% (inactive). In addition, the viability in assay [1] is 140%. Also, the nuclear beta-catenin stimulation is -1.4% (inactive) in assay [2] (at 10 µM) and -0.7% in assay [2] (stimulation, at 2 µM). For the same compound, in [3], the insulin secretion stimulation is -1% (inactive). Besides, in assay [4], the viability decrease is 37.6% (inactive). The tube area decrease in [5] is 7.1% (inactive). In [6], the GLP1 secretion stimulation is -4% (inactive). Moreover, the inhibition of viability in assay [7] is 50.7% (active). In addition, the viability decrease (inhibition) in assay [8] is 62.7% (active); in [9] it was 37.8% (inactive). The fold change in assay [10] (setting [16]) is 0.848 (inactive) and 0.895 (inactive); in assay [10] (setting [17]), 0.76 and 0.344. Further, the cell count was 7540 and 9920 in assay [10] (setting [18]); 8900 and 11100 in [10] (setting [19]). The z-score in assay [11] (setting [20]) was -0.284 (inactive) and -0.0947 (inactive) and -0.415 (inactive); in assay [11] (setting [21]), -0.307 and 0.166 and -0.508; in assay [12] it was -1.71 (inactive).
On to `COC(=O)C(c1ccccc1Cl)N1CCc2sccc2C1` (stereo not drawn), for which the nuclear beta-catenin stimulation in assay [2] (at 10 µM) is 0.3% (inactive); in assay [2] (stimulation, at 2 µM), -0.7%. The insulin secretion stimulation in assay [3] is 1.9% (inactive). Besides, the viability decrease in assay [4] was 30.5% (inactive). Also, the tube area decrease in assay [5] is 1.2% (inactive). Further, the GLP1 secretion stimulation in assay [6] is 3.9% (inactive). The inhibition of viability in assay [7] was 52.7% (active). The values for the viability decrease (inhibition) in assay [8] and in assay [9] were 18.6% (inactive) and 48.7% (inactive), respectively. The fold change in [10] (setting [16]) is 0.927 (inactive); in [10] (setting [17]), 0.912. In addition, the cell count in [10] (setting [18]) worked out at 7680; in [10] (setting [19]), 8290. The z-score in assay [11] (setting [20]) is -0.416 (inactive); in assay [11] (setting [21]), 0.984.
For the compound `CC(=O)[C@H]1CC[C@H]2[C@@H]3C=CC4=CC(=O)CC[C@@]4(C)[C@@H]3CC[C@]12C`, the survival in [13] is 6.67 (inactive). The parasite load remaining in [1] was 84.3% (inactive). In addition, in [1], the viability is 94.2%. In addition, the nuclear beta-catenin stimulation in assay [2] (at 10 µM) is 4.5% (inactive); in [2] (stimulation, at 2 µM) it was 1.5%. Also, the insulin secretion stimulation in assay [3] was -1.8% (inactive). For the same compound, the viability decrease in assay [4] was 6.3% (inactive). In [5], the tube area decrease is 4.8% (inactive). In [6], the GLP1 secretion stimulation was 3.1% (inactive). In addition, in assay [7], the inhibition of viability was 14.9% (inactive). The values for the viability decrease (inhibition) in assay [8] and in assay [9] were 64.2% (active) and 5.4% (inactive), respectively. Besides, the values for the fold change in assay [10] (setting [16]) and in assay [10] (setting [17]) were 0.855 (inactive) and 1.43, respectively. Moreover, the cell count amounted to 8320 in assay [10] (setting [18]) and 9730 in assay [10] (setting [19]). Further, the z-score in assay [11] (setting [20]) was 0.367 (inactive); in assay [11] (setting [21]), 0.105. Besides, the remaining NAD in assay [14] is 10 nM (inactive).
`O=P(O)(O)OC(CO)CO`: the nuclear beta-catenin stimulation in assay [2] (at 10 µM) is 0.1% (inactive); in assay [2] (stimulation, at 2 µM), 0.7%. Moreover, the insulin secretion stimulation in assay [3] was 1.2% (inactive). The viability decrease in assay [4] was 3.9% (inactive). In assay [5], the tube area decrease was 14.1% (inactive). Besides, the GLP1 secretion stimulation in [6] was -1.6% (inactive). For the same compound, the inhibition of viability in assay [7] is -0.7% (inactive). For the same compound, the viability decrease (inhibition) in [8] is -2% (inactive); in assay [9] it was -3.3% (inactive). Further, the fold change in assay [10] (setting [16]) is 0.854 (inactive); in assay [10] (setting [17]), 0.424. For the same compound, the cell count in assay [10] (setting [18]) was found to be 8550; in assay [10] (setting [19]), 10000. Further, the z-score in [11] (setting [20]) is 0.561 (inactive); in [11] (setting [21]), -0.261; in assay [12], 0.385 (inactive).
Consider `C=C1C[C@H]2[C@@H]3C=C(C)C4=CC(=O)CC[C@]4(C)[C@H]3CC[C@]2(C)[C@@]1(OC(C)=O)C(C)=O`, for which, in assay [1], the parasite load remaining was 14.5% (inactive). In [1], the viability was 66%. Also, the nuclear beta-catenin stimulation was -0.2% (inactive) in [2] (at 10 µM) and 0.8% in [2] (stimulation, at 2 µM). Further, in assay [3], the insulin secretion stimulation is 0.5% (inactive). The viability decrease in [4] was 37.4% (inactive). Besides, in assay [5], the tube area decrease was -17.7% (inactive). Also, the GLP1 secretion stimulation in assay [6] is -1.4% (inactive). The inhibition of viability in assay [7] is 62% (active). Further, the viability decrease (inhibition) in [8] is 61.1% (active); in assay [9], 53.6% (active). For the same compound, the fold change is 0.868 (inactive) in assay [10] (setting [16]) and 1.42 in [10] (setting [17]). For the same compound, the cell count in assay [10] (setting [18]) came to 5790; in assay [10] (setting [19]), 6660. Also, the z-score in [11] (setting [20]) is 0.533 (inactive) and 0.334 (inactive); in [11] (setting [21]) it was 0.392 and 1.14; in assay [12] it was -0.29 (inactive). The remaining NAD in assay [14] was 15 nM (inactive). For the same compound, the luciferase signal in assay [15] is 64 AU (inactive).
